Here are results for 13 compounds from PubChem BioAssay (NCATS).

Results filed as inconclusive are left out. Where a call stands in place of a potency, no number is given. Active and inactive are the calls of the source. Calls come from the whole dose curve.
Potency is the fitted concentration of half-maximal effect.

This test can be described thus: Natriuretic polypeptide receptor (hNpr1) antagonism - Pilot counterscreen GloSensor control cell line (AID 1347045). To be noted: HEK293 cGMP GloSensor cells, SNP-stimulated luminescence, 20 min; series mostly up to 38.3 µM. As for the experimental part: F. Fan, B. F. Binkowski, B. L. Butler, P. F. Stecha, M. K. Lewis, K. V. Wood, Novel genetically encoded biosensors using firefly luciferase. ACS Chem Biol 3, 346-351 (2008).
PROTOCOL TABLE (as described by Inglese J, Shamu CE and Guy RK. 2007)
SEQUENCE No. (e.g., 1, 2, 3, etc.); […] (e.g., Cells, Incubation, Reagent, etc.); VALUE and DESCRIPTION.
1. Cells. Seed 1500 HEK293 cGMP-sensor cells per well in 4uL into Greiner 1536-well white/solid bottom high base, TC plates.
2. Incubation. Incubate plated cells at 37C in 5% CO2, 95% RH overnight.
3. Reagent. Add 1uL per well GloSensor reagent from Promega (2% final concentration) or CO2 independent media vehicle control to respective columns of Greiner 1536-well plates.
4. Incubation. Incubate plated cells at room temperature for 2 h, protect from light.
5. Compounds. Library compounds and DMSO vehicle control added at 23nL per well, transferred by Pin Tool.
6. Incubation. Incubate plated cells for 30 min. at room temperature, protect from light.
7. Detector. GloSensor baseline pre-read luminescence measured using CCD-based camera (Viewlux).
8. Compound. Add 1uL of sodium nitroprusside (SNP) to 50 uM final concentration to stimulate soluble guanylyl cyclase (GC) or CO2 independent media as vehicle control.
9. Incubation. Incubate treated cells at room temperature for 20 min., protect from light.
10. Detector. GloSensor post-SNP luminescence measured using CCD-based camera (Viewlux).
NOTES (numbers refer to Sequence numbers above; values are from representative experiments)
1. HEK293 cells expressing GIP/pGS-40F were grown to 85-95% confluence (48-72 h) in T175 culture flasks (CO2 independent media supplemented with 10% FBS, 1% Pen/Strep antibiotics, and 1 ug/mL puromycin). Trypsinize and harvest cells from T175 culture flasks and filter through 40 um cell strainer. Cells counted with Invitrogen Countess (30,000,000 - 50,000,000 cells/flask).
2. Cells incubated for 24 h. at 37C in 95% RH incubator with metal lid having gas-exchange holes.
3. Prepare GloSensor Reagent (Promega): Reconstitute GloSensor luciferase substrate by adding 8.2mL Hepes buffer to 250mg substrate, mix well, protect from light and stored at -80C. Prepare a fresh 12% GloSensor solution in CO2 independent supplemented plating media (see above). Mix well and store at ambient temperature, protected from light. 1uL 12% GloSensor Luciferase Reagent added (2% final concentration) to respective columns of 9 x 1536-well Greiner plate with BioRaptr, 1uL CO2 independent plating media added to respective columns as vehicle control with BioRaptr.
4. Cells incubated for 2 h. at ambient temperature, protected from light with metal lid having gas-exchange holes.
5. 23nL of LOPAC128 library compounds (7 plates) or DMSO vehicle control transferred to 9 Greiner white/solid bottom high base, TC plates in 7 interplate 1:5 titrations (see Yasgar, A. et al. 2008) with Pintool. Two of the 9 plates are DMSO-only in compound field at beginning and end of compound library-treated plates.
6. Cells incubated for 30-50 min. at ambient temperature protected from light with metal lid having gas-exchange holes.
7. Read GloSensor + Antagonist/Compound baseline Luminescence on the ViewLux [Exposure, 30 s; Gain, High; Speed, Slow; Binning, 2X]
8. SNP solution prepared at 500 mM (in H2O) stock concentration. From this a working dilution was prepared at 300 uM in CO2 Independent media. 1uL of 300 uM SNP (50 uM final concentration) or CO2 Independent media vehicle control dispensed into respective columns of 9 x Greiner 1536-well white/solid bottom, tissue culture plates with BioRaptr.
9. Cells incubated for 20 min. at ambient temperature, protected from light with metal lid having gas-exchange holes.
10. Read final luminescence on the ViewLux. [Exposure, 30 s; Gain, High; Speed, Slow; Binning, 2X.]
[…]
As to `C[N+](C)(C)CCO`, the Potency entry is “inactive”. Consider `NC(N)=NCCCCN=C(N)N`, for which the Potency entry was “inactive”. Then `CC(C)N(CCC(=O)c1ccc2ccccc2c1)Cc1ccccc1`, with 13.1 µM (active); and `CN(C)c1cc2c(Nc3ccc4c(cnn4Cc4ccccc4)c3)ncnc2cn1`, with “inactive”. Then `Cc1nn(-c2ccccc2)c(C)c1/C=N/N1CCN(Cc2ccccc2)CC1`, with “inactive”. `COC(=O)C1=CO[C@@H](O)[C@@H]2C(CO)=CC[C@H]12`: the Potency result is “inactive”. Then `N[C@@H](Cn1ccc(=O)c(O)c1)C(=O)O`, with “inactive”; and `Cn1cnc2c(NCc3ccccc3)nc(NCCO)nc21`, with “inactive”; and `COc1ccccc1N1CCN(CCN2C(=O)CC3(CCCC3)CC2=O)CC1`, with “inactive”. Then `Nc1ncnc2n[nH]c(Nc3ccc(F)cc3)c12`, with “inactive”; and `O=C1NC(c2cccc([N+](=O)[O-])c2)=CCN1c1ccccc1O`, with “inactive”.

On to `Brc1ccc([C@H]2CN3CCSC3=N2)cc1`, for which the Potency entry was “inactive”. Then `COc1cccc2c1[C@@H]1CN(CCCCn3c(=O)[nH]c4c(sc5ncc(-c6ccccc6)nc54)c3=O)C[C@@H]1CO2`, with “inactive”.
